This passage reports outcome results from PubChem BioAssay (NCATS).

Active and inactive are the calls of the source. Calls come from the whole dose curve; as a rule, active = well fitted curve in the direction sought with a large enough effect; inconclusive = small, poorly fitted or top-dose-only effect, or effect the other way, or another doubt; inactive = no such curve, though single readings can be large or run the other way.

This assay can be described thus: Inducers of the Endoplasmic Reticulum Stress Response (ERSR) in human glioma: Validation (AID 504836). Particulars: human glioma cells, ER stress response reporter; series mostly up to 38.3 µM. The source says: Primary protein unfolding takes place for many diseases, including diabetes and hypoxia, , and triggers a reaction in the cells called ER stress response (ERSR). ). ERSR is designed as a repair mechanism, but ultimately leads to cell death via apoptosis if conditions triggering protein unfolding persist (1). The molecular clue to ERSR activation is the enhancement of the expression of key molecular chaperones, including the glucose regulated protein (GRP) 78. GRP78 is the main sensor for protein folding and the main actuator of the ERSR.
In a collaboration between the Southern Research Institute and the NIH Chemical Genomics Center, a cell based screen was developed that reliably uses GRP78 as a sensor to identify small molecules as inducers of ERSR. In resting conditions, GRP78 binds proteins and acts as a natural repressor. Once unfolded proteins are present in the ER, GRP78 releases some of the repressors and binds to the unfolded proteins. The release of the repressors executes the ERSR program. Using a human glioma cell line in a miniaturized, luminescent format, a high-throughput screen was developed to identify actuators of the ERSR.
(1) Soboloff, J. and S. A. Berger (2002). "Sustained ER Ca2+ depletion suppresses protein synthesis and induces activation-enhanced cell death in mast cells." J Biol Chem 277(16): 13812-20.
NIH Chemical Genomics Center [NCGC]
NIH Molecular Libraries Probe Centers Network [MLPCN]
Assay Submitter (PI): Maurizio Grimaldi, Southern Research Institute
Stable transfected human glioma cell line, U87-MG, are dispensed at density 1000 cells/well into Greiner white solid bottom 1536-well assay plates. Compounds are transferred via Kalypsys pin tool equipped with 1536-pin array (10nl slotted pins, V&P Scientific, San Diego, CA). The assay plates will be incubated for 16 hours and developed by adding appropriate quantities of the Promega Bright Glo reagent. The plates will be incubated at room temperature for 10 minutes prior to being transferred into a ViewLux high-throughput CCD imager (PerkinElmer), wherein end-point measurements of luminescence are acquired.
For `COc1ccc2c(c1)[C@@]13CCCC[C@H]1[C@@H](C2)NCC3`, the compound was called inactive.
Take `COc1ccc2c(c1)/C(=C/c1cnc[nH]1)C(=O)N2`: the call was inactive.
In the case of `C=CCN(C1=NCCN1)c1c(Cl)cccc1Cl`, the outcome was inactive.
Turning to `C[N+]1(C)CCC(OC(=O)C(c2ccccc2)c2ccccc2)CC1`, the outcome was inactive.
On to `CC(C)(C)c1cc(C=C(C#N)C#N)cc(C(C)(C)C)c1O`, for which the compound was classed as inactive.
Regarding `C=CCN1CC[C@]23c4c5ccc(O)c4O[C@H]2/C(=N/NC(=O)c2ccccc2)CC[C@@]3(O)[C@H]1C5`, the compound was called inactive.
Turning to `Cc1cc([C@@H]2CCCN2C)on1`, the compound was called inactive.
With `O=[N+]([O-])/C=C/c1ccc2c(c1)OCO2` the entry was “inactive”; with `CN(C(=O)Cc1ccc(Cl)c(Cl)c1)C(CN1CCCC1)c1cccc(OCC(=O)O)c1` (stereo not given), “inactive”.
Take `NC(=O)COc1c(F)cc(SCCNS(=O)(=O)c2ccccc2)cc1F`: the result was inactive.
For the compound `O=[N+]([O-])c1ccc2nc(N3CCNCC3)ccc2c1`, the compound was called inactive.
With `CCN(CC)c1ncnc2c1ncn2[C@@H]1O[C@H](COP(=O)(O)OP(=O)(O)C(Br)(Br)P(=O)(O)O)[C@@H](O)[C@H]1O`, the compound was classed as inactive.
On to `Cc1o[nH]c(=O)c1CC(N)C(=O)O` (stereo not given), for which the compound was called inactive.
Regarding `C[N+](C)(C)CC#CCOC(=O)Nc1cccc(Cl)c1`, the result was inactive.
As to `C[C@@H]1O[C@@H](O[C@H]2C[C@@H](O)[C@]3(CO)[C@@H]4C(CC[C@]3(O)C2)[C@@]2(O)CC[C@H]([C@@H]3COC(=O)C3)[C@@]2(C)C[C@H]4O)[C@H](O)[C@H](O)[C@H]1O` (stereo not given in full), the result was inactive.
Consider `Ic1ccccc1CNC1C2CCN(CC2)C1C(c1ccccc1)c1ccccc1` (stereo not given), for which the compound was called inactive.
For `c1ccc2c(N3CCNCC3)cccc2c1`, the call was inactive.
For `CN1CCC(c2c[nH]c3ccc(O)cc23)CC1`, the call was inactive.
The result for `CC1OC1P(=O)(O)O` (stereo not given) reads “inactive”; that for `C=CCN1C[C@@H](C)N([C@H](c2ccc(C(=O)N(CC)CC)cc2)c2cccc(OC)c2)C[C@@H]1C`, “inactive”; that for `CC1(C(=O)O)C2CCC(O2)C1(C)C(=O)O` (stereo not given), “inactive”.
Take `N[C@@H](CCl)C(=O)O`: the compound was classed as inactive.
`Oc1ccc2c3c1O[C@H]1c4[nH]c5ccccc5c4C[C@@]4(O)C(C2)N(CC2CC2)CCC314` (stereo not given in full): the compound was called inactive.
For `N[C@@H](Cn1oc(=O)[nH]c1=O)C(=O)O`, the result was inactive.
For `N=C(N)c1ccc(CS(=O)(=O)F)cc1`, the outcome was inactive.
The result for `Clc1ccc(N2CC3CCC(C2)N3)nn1` reads “inactive”.
Regarding `CC(=O)OCC1=C(C(=O)O)N2C(=O)[C@@H](NC(=O)CCC[C@@H](N)C(=O)O)[C@H]2SC1`, the compound was called inactive.
As for `Cc1[nH]c2ccc(O)cc2c1CCN`, the call was inactive.
For the compound `CC(N)[C@H](O)c1ccc(O)c(O)c1` (stereo not given in full), the compound was classed as inactive.
For `CCCC[N+]1(C)C2CC(OC(=O)[C@H](CO)c3ccccc3)CC1C1OC12` (stereo not given in full), the call was inactive.
As to `O=S1(=O)N(CCN2CC=C(c3c[nH]c4cc(F)ccc34)CC2)c2cccc3c2N1CCC3`, the call was inactive.
With `CN1C2CCC1CC(OC(c1ccccc1)c1ccccc1N)C2` (stereo not given) the entry was “inactive”; with `Clc1cc(I)cc(Cl)c1NC1=NCCN1`, “inactive”.
As for `CN(N=O)c1cc(O)ccc1O`, the outcome was inactive.
Regarding `CC(Cc1ccc(OCC(=O)O)cc1)NCC(O)c1cccc(Cl)c1` (stereo not given), the result was inactive.
As to `CCCN(CCC)[C@H]1CCc2c(F)ccc(O)c2C1`, the result was inactive.
On to `C[C@H](Cc1ccc2c(c1)OC(C(=O)O)(C(=O)O)O2)NC[C@H](O)c1cccc(Cl)c1`, for which the result was inactive.
The result for `CC12NC(Cc3ccccc31)c1ccccc12` (stereo not given) reads “inactive”.
Take `CCCN1CCc2cccc3c2[C@H]1Cc1ccc(O)c(O)c1-3`: the outcome was inactive.
The result for `C[N+]1(C)CCOC(O)(c2ccc(-c3ccc(C4(O)C[N+](C)(C)CCO4)cc3)cc2)C1` (stereo not given) reads “inactive”.
